A short description of assay [1]: anti-His antibody binders, primary screen, artefact control for SMM control protein annotation, biochemical, small-molecule microarray, 635 nm fluorescence (AID 1128).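 Further: score merges feature fluorescence with signal-to-noise for each printed compound spot.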 The conditions noted are these: anti-His Alexa647 antibody binding, higher = more signal.
Assay [2] deals with Human papillomavirus type 1a E7 protein (residues 1-88). The assay is described as follows: HPV1a E7 small-molecule binders, primary screen, biochemical, small-molecule microarray, residues 1-88, 635 nm (AID 1129). The conditions noted are these: small-molecule microarray binding, fluorescence 635 nm; higher = more signal.
For assay [3], the target named is Focal adhesion kinase 1 (Homo sapiens) (UniProt Q05397). The experiment in a line: small-molecule microarray binders of FAK, primary screen, biochemical, 635/667 nm fluorescence, BSA, DTT (AID 1130).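 Further: composite of spot emission at 667 nm and signal to noise over triplicate slides.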 Particulars: PTK2 binding, 635 nm fluorescence, higher = more signal.
The subject of assay [4] is Fibrinogen (Alexa647-labelled). The experiment in a line: fibrinogen binders on compound microarrays, profiling panel, artefact control for SMM control-protein annotation, biochemical, small-molecule microarray, 635/667 nm fluorescence (AID 1131).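 Further: z-score merges 667 nm fluorescence with per-spot signal-to-noise over triplicate slides.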 Particulars: fibrinogen-A647 binding fluorescence, higher = more signal.
Assay [5] addresses Follistatin (Homo sapiens) (UniProt P19883). The experiment in a line: follistatin binders on small-molecule microarrays, primary screen, biochemical, small-molecule microarray, 635/667 nm fluorescence (AID 1132). The conditions noted are these: FST binding, 635 nm fluorescence, higher = more signal.
Assay [6] concerns the target Fibroblast growth factor 2 (Homo sapiens) (UniProt P09038). The assay is described as follows: FGF2 binders on small-molecule microarrays, primary screen, biochemical, small-molecule microarray, 635/667 nm fluorescence (AID 1133). Particulars: small-molecule microarray binding, FGF2, fluorescence 635/667; higher = more signal.
A short description of assay [7]: mitochondrial membrane potential change in A549 cells, profiling panel, cell-based, JC-1 fluorescence, basal, 24 h, 100 nL (AID 1138).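 Further: A549 lung adenocarcinoma cells under basal conditions with no added stimulus; test concentration not given here.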 Particulars: higher = more signal.
Another assay concerns Lefty1. The assay is described as follows: Lefty1 binders on small-molecule microarrays, primary screen, biochemical, small-molecule microarray, 635/667 nm fluorescence (AID 1139). Particulars: small-molecule microarray binding, fluorescence 635/667; higher = more signal.
Assay [8] has as its system wheat germ agglutinin (Triticum aestivum), Alexa647-labelled. The assay is described as follows: wheat germ agglutinin binders on compound microarrays, profiling panel, artefact control for SMM control-protein annotation, biochemical, small-molecule microarray, 635/667 nm fluorescence (AID 1140).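 Further: score merges 667 nm feature emission with signal to noise over triplicate slides.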 Particulars: WGA-A647 binding, 635 nm fluorescence, higher = more signal.
In assay [9] the target is Luciferin 4-monooxygenase (Photinus pyralis) (UniProt P08659). The experiment in a line: firefly luciferase enzyme inhibitors, primary screen, biochemical, luminescence, purified enzyme, 2006 set (AID 1141).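 Further: cell-free assay with purified firefly luciferase at 100 ng per well in PBS; test concentration not given here.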 Particulars: SteadyGlo luminescence, 30 min, higher = more signal, called active from +8 up or from −8 down.

SMILES strings stand for the structures. Active and inactive are the calls of the source.

Sequence of Luciferin 4-monooxygenase (Photinus pyralis) (P08659 whole entry, looked up): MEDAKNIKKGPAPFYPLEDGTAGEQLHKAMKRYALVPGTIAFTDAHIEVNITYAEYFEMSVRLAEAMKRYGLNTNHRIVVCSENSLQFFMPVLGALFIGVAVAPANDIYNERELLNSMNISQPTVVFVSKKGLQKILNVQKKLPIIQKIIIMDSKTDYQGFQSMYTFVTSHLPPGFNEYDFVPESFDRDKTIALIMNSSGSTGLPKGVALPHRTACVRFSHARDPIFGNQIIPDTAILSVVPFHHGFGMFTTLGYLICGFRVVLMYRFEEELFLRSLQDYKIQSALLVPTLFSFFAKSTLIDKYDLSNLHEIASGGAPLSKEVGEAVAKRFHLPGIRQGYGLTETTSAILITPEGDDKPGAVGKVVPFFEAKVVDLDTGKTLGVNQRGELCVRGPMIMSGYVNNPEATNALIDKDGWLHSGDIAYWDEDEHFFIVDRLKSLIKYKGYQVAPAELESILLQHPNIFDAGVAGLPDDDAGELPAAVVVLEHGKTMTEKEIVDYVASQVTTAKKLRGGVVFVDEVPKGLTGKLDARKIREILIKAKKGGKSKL
Sequence of Fibroblast growth factor 2 (Homo sapiens) (P09038 whole entry, looked up): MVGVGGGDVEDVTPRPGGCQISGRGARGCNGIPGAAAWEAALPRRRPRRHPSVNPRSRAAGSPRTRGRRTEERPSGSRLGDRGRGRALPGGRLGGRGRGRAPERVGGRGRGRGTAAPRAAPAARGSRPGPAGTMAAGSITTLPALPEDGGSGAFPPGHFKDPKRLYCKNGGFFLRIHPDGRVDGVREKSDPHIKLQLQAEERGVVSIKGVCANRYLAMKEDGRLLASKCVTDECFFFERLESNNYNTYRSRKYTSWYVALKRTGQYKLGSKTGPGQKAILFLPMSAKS
Sequence of Focal adhesion kinase 1 (Homo sapiens) (Q05397 whole entry, looked up): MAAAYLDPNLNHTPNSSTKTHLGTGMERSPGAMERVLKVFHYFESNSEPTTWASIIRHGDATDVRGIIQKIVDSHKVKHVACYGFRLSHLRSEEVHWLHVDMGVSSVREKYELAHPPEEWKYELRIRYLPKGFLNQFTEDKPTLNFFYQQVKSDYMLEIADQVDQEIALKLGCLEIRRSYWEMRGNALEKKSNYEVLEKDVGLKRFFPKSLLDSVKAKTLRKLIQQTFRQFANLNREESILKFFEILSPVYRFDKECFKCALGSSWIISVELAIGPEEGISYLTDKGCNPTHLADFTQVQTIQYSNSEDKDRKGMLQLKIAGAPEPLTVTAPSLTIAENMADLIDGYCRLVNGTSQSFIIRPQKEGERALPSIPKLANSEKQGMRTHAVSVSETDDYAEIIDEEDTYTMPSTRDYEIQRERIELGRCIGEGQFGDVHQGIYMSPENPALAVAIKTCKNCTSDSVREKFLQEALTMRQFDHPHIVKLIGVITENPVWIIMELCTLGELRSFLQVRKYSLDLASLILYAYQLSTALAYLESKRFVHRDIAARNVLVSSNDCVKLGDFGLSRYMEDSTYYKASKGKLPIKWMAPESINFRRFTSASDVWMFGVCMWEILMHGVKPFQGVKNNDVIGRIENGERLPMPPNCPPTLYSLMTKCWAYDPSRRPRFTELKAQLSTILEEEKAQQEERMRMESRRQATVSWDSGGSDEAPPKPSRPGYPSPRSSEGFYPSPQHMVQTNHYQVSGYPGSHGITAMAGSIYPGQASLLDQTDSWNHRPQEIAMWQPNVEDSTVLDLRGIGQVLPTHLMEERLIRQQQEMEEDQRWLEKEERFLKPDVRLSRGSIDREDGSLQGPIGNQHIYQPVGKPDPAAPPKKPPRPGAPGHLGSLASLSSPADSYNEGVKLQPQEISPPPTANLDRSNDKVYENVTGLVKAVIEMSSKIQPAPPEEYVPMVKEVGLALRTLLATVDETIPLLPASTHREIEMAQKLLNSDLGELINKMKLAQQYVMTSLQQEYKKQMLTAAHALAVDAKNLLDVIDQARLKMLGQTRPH
Sequence of Follistatin (Homo sapiens) (P19883 whole entry, looked up): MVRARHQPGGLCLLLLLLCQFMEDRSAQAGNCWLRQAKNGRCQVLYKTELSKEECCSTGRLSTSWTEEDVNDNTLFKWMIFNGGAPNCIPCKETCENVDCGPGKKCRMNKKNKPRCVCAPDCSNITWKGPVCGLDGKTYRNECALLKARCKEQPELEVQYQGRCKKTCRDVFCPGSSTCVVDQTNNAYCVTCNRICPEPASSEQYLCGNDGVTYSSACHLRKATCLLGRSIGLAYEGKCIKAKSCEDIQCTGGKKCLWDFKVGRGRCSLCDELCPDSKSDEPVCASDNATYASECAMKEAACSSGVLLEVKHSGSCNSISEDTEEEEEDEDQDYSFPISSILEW

As for `CO[C@H]1O[C@H](CO)[C@@H](OC(=O)Nc2ccc3c(c2)OCO3)[C@H](OC(=O)Nc2ccccc2-c2ccccc2)[C@H]1OC(=O)Nc1ccccc1-c1ccccc1`, the composite z-score was found to be 1.73 in assay [1]; 1.26 in assay [2]; 1.17 in assay [3]; 0.435 in assay [4]; 0.694 in [5]; 0.819 in assay [6]. The composite z-score in the assay with Lefty1 is -0.152; in [8], 0.331. The z-score in assay [7] was -0.559; in [9], -1.22 (inactive).

Regarding `C=C(C)[C@@H]1CC=C(C(O)C2C=CC3C(=O)N(C)C(=O)C3N2Nc2ccc([N+](=O)[O-])cc2[N+](=O)[O-])CC1` (stereo not given in full), the composite z-score in [1] was 0.607; in [2], 1.27; in assay [3], 0.512; in assay [4], 1; in assay [5], 1.24; in [6] it was -0.0675. Besides, the composite z-score in the assay on Lefty1 is 0.424; in assay [8] it was 0.799. Besides, the z-score in [7] is 1.88; in [9] it was 0.511 (inactive).

In the case of `CC(C)[Si](C#CCCc1ccccc1)(O[C@H](c1ccccc1)c1cn(Cc2ccccc2)nn1)C(C)C`, the composite z-score in assay [1] came out at 0.269; in [2], 1.09; in assay [3], 0.104; in [4] it was 0.642; in assay [5], 0.709; in assay [6], 0.368. Further, the values for the composite z-score (with Lefty1; in assay [8]) were 0.919 and 0.782, respectively. The z-score in assay [7] was 0.26; in assay [9], 0.898 (inactive).

As to `COc1ccc(C(=O)Nc2ccc(CN3C(=O)[C@@]4(O[C@@H](CCn5cc(CCO)nn5)[C@H]([Si](C)(C)c5ccc(OC)cc5)[C@H]4C)c4ccccc43)cc2)cc1`, the composite z-score in assay [1] was 1.17; in assay [2], 1.17; in assay [3] it was 0.749; in assay [4], 0.874; in [5] it was 1.35; in assay [6], 1.21. The composite z-score in the assay with Lefty1 came to 1.1; in [8], 0.522. Further, the z-score is -0.326 in assay [7] and -0.162 (inactive) in assay [9].

Consider `O=C(NC1CC1)[C@@H]1c2ccccc2C(=O)N(CC23CC4CC(CC(C4)C2)C3)[C@H]1c1ccc(CO)cc1`, for which the composite z-score in assay [1] was found to be 1.17; in assay [2], 1.12; in [3], 0.476; in [4] it was 0.919; in assay [5], 1.44; in assay [6], 1.28. Also, the composite z-score in the assay with Lefty1 came to 1.33; in assay [8] it was 0.33. Also, the z-score in [7] is 0.0467; in assay [9] it was 0.7 (inactive).

On to `COC(=O)[C@@]1(Cc2ccc(OC)cc2)[C@H]2c3cc(C(=O)N4CCCC4)n(Cc4c(CO)[nH]cc(C)c4=O)c3C[C@H]2CN1C(=O)c1ccccc1`, for which the composite z-score was 1 in [1]; 1.24 in assay [2]; 0.502 in [3]; 0.91 in assay [4]; -0.116 in [5]; -0.0376 in assay [6]. Besides, the composite z-score was -0.116 in the assay with Lefty1 and 0.723 in assay [8]. Also, the z-score in [7] is 0.534; in assay [9], 0.835 (inactive).

On to `CCCNC(=O)[C@@]1(Sc2ccc(C)cc2)CC(=O)N(Cc2ccccc2Cl)[C@@H]1c1ccc(CO)cc1I`, for which the composite z-score is 0.977 in [1]; -0.157 in [2]; 0.313 in assay [3]; 0.22 in [4]; -0.328 in [5]; -1.08 in assay [6]. Also, the composite z-score with Lefty1 is -0.896; in [8], 0.202. Further, the z-score in [7] is 0.685; in [9], 0.718 (inactive).

With `COC(=O)C(CC#Cc1ccc2c(c1)[C@]1(C(=O)N2)[C@H](c2ccccc2OCCO)N2[C@H](c3ccccc3)[C@H](c3ccccc3)OC(=O)[C@H]2[C@@H]1C(=O)N1CCc2cc(OC)c(OC)cc2C1)C(=O)OC`, the composite z-score in [1] was 1.3; in assay [2], 1.21; in assay [3], 0.317; in assay [4] it was 0.601; in [5], 1.32; in assay [6] it was 0.667. In addition, the composite z-score was 0.896 with Lefty1 and 0.28 in assay [8]. Moreover, the z-score in [7] was -0.668; in assay [9] it was -0.242 (inactive).

With `O=C1C2C=CC(C(O)c3ccc([N+](=O)[O-])cc3)N(Nc3ccccc3F)C2C(=O)N1c1ccccc1` (stereo not given), the composite z-score in assay [1] is 1.68; in assay [2] it was 1.19; in assay [3] it was -0.119; in assay [4], 0.717; in [5], 0.232; in assay [6], -0.218. For the same molecule, the composite z-score in the assay on Lefty1 is -0.46; in [8], 1.36. Besides, the values for the z-score in assay [7] and in assay [9] were -0.675 and 0.739 (inactive), respectively.

With `CC(C)OC(=O)CC(=O)CC(O)c1cccc([N+](=O)[O-])c1` (stereo not given), the composite z-score in [1] is 0.68; in assay [2], 1.14; in assay [3], 0.4; in assay [4], 0.438; in assay [5] it was 0.461; in assay [6], -0.277. In addition, the composite z-score is -0.0245 in the assay on Lefty1 and 0.265 in assay [8]. Further, the z-score is -0.428 in assay [7] and 1.9 (inactive) in assay [9].

For `CC(C)C[C@@H]1NC(=O)[C@@]23C(=O)N[C@@H](Cc4ccccc4)C2[C@H](C)[C@@]2(C)O[C@H]2C3/C=C/C/C=C\CNC(=O)CNC1=O` (stereo not given in full), the composite z-score in assay [1] is 0.256; in [2], 0.088; in [3], -0.0353; in assay [4], 0.177; in [5], 0.929; in [6], 0.766. Further, the composite z-score worked out at 0.938 in the assay on Lefty1 and 0.375 in [8]. Moreover, the values for the z-score in assay [7] and in [9] were -0.0173 and -0.321 (inactive), respectively.

Turning to `C=CCOC(=O)[C@H]1[C@@H]2C(=O)O[C@@H](c3ccccc3)[C@@H](c3ccccc3)N2[C@@H](c2ccc(OCCOC(=O)[C@@H]3C[C@@H]4C(=O)N[C@@H](CCCCNC(C)=O)C(=O)N4[C@@H]3c3cccc(OCCO)c3)cc2)[C@]12C(=O)Nc1ccccc12`, the composite z-score in assay [1] stood at 2.81; in assay [2], 1.19; in [3], 0.838; in assay [4], 0.276; in assay [5] it was 1.25; in assay [6] it was 1.53. The composite z-score in the assay with Lefty1 is 0.581; in assay [8] it was -0.185. Also, the z-score in [7] is -0.0996; in assay [9], -0.878 (inactive).

Take `CC(C)C(CO)N1C(=O)[C@@H]2C3C(=O)OCCC/C=C\[C@H]3OC23C=CCN(Cc2ccccc2)C(=O)[C@@H]13` (stereo not given in full): the composite z-score was -1.18 in [1]; -0.359 in assay [2]; -0.0926 in assay [3]; -2.51 in assay [4]; -0.908 in assay [5]; -0.591 in [6]. In addition, the composite z-score with Lefty1 was -0.524; in [8], -1.2. Further, the z-score in assay [7] was 1.21; in assay [9] it was -0.59 (inactive).

With `CCCCC(O)C1C=CC2C(=O)N(c3ccccc3)C(=O)C2N1Nc1ccc(C#N)cc1` (stereo not given), the composite z-score was found to be 0.584 in assay [1]; 1.13 in [2]; 0.764 in [3]; 0.981 in [4]; 0.0191 in assay [5]; 0.0696 in [6]. In addition, the composite z-score is -0.295 in the assay on Lefty1 and 0.819 in assay [8]. The results for the z-score in [7] and in [9] were 0.0808 and -1.45 (inactive), respectively.

Regarding `COC(=O)[C@]1(Cc2ccccc2)N=C(c2ccc(OCCCO)cc2)O[C@@H]1c1ccccc1CN=[N+]=[N-]`, the composite z-score in assay [1] was 1.12; in assay [2] it was 1.16; in assay [3], 0.687; in assay [4], 0.415; in assay [5] it was 1.44; in assay [6] it was 0.702. In addition, the results for the composite z-score (in the assay with Lefty1; in assay [8]) were 0.0393 and 0.418, respectively. Moreover, the z-score in assay [7] is -1.74; in assay [9], -1.44 (inactive).

`CC1CC/C=C\[C@H]2OC34C=CCN(Cn5nnc6ccccc65)C(=O)[C@H]3N(CCCCCCO)C(=O)[C@@H]4C2C(=O)O1` (stereo not given in full): the composite z-score in assay [1] was 0.965; in assay [2], -0.506; in assay [3], -0.121; in assay [4] it was -0.627; in assay [5], -1.45; in [6], -1.09. Also, the composite z-score is -0.654 in the assay with Lefty1 and -0.435 in [8]. Besides, the z-score was 0.966 in assay [7] and 0.152 (inactive) in assay [9].

Regarding `Cc1ccc(S[C@]2(C(=O)NCCCN(C)C)CC(=O)N(Cc3ccccc3C(F)(F)F)[C@@H]2c2ccc(CO)cc2I)cc1`, the composite z-score was -0.626 in [1]; -0.0904 in assay [2]; 0.591 in [3]; -0.745 in assay [4]; 0.0315 in assay [5]; -0.635 in assay [6]. Moreover, the composite z-score was -1.32 in the assay with Lefty1 and -0.193 in assay [8]. Further, the z-score in [7] was 0.281; in assay [9], -0.514 (inactive).

Source of the values: PubChem BioAssay.
